Measurements as given in PubChem BioAssay (EPA / NIEHS).
“And” between values parts separate entries of the source, which are not always exact repeats. Identical values can stand only once. Records with an inconclusive call do not appear. The source made the active and inactive calls. Rule for the calls: active = hit-call score of the fitted dose curve at least 0.9, where 1 is the maximum; inconclusive = response in the unintended direction; inactive = score below 0.9.

Test: Tanguay_ZF_120hpf_PE_legacy: (Legacy) Oregon State University Tanguay Lab 120 Hour Post-fertilization zebrafish Assay for Pericardial Edema (AID 2283640);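 for AC50: potency for increased incidence of pericardial edema versus DMSO baseline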
Method: Tanguay_ZF_120hpf_legacy is a whole embryo, multiplexed endpoint assay using zebrafish larvae exposed for 120 hours post fertilization on a 96-well plate.Tanguay_ZF_120hpf_PE_legacy is one of one assay component(s) measured or calculated from the Tanguay_ZF_120hpf_legacy assay. It is designed to make measurements of zebrafish development as detected with brightfield microscopy of developing zebrafish embryos.Data from the assay component Tanguay_ZF_120hpf_PE_legacy was analyzed into 1 assay endpoints. This assay endpoint, Tanguay_ZF_120hpf_PE_legacy, was analyzed in the positive analysis fitting direction relative to DMSO as the negative control and baseline of activity. Using a type of morphology reporter, gain-of-signal activity can be used to understand changes in developmentals as they relate to the whole embryo. To generalize the intended target to other relatable targets, this assay endpoint is annotated to the zebrafish development intended target family, where the subfamily is embryonic morphogenesis.
Zebrafish husbandry: Tropical 5D wild-type adult zebrafish were housed in at an approximate density of 1000 per 100 gallon tank at the Sinnhuber Aquatic Research Laboratory, Oregon State University, Corvallis, OR. Each tank was kept at standard laboratory conditions of 28C on a 14-h light/10-h dark photoperiod in fish water consisting of reverse osmosis water supplemented with a commercially available salt (Instant Ocean). Spawning funnels were placed into the tanks the night prior, and embryos were collected and staged. […] Ten microliters of each row of dilution plate 2 was added to 2 exposure plates. The final DMSO concentration used was 0.64% (vol/vol). Thirty-two embryos were also exposed to 5uM trimethyltin chloride (positive control). Plates were sealed to prevent evaporation and foil covered to reduce light exposure and kept in a 28C incubator. Embryos were statically exposed until 120 hpf. At 24 hpf, embryos were assessed for photomotor response using a custom photomotor response analysis tool (PRAT) and for developmental toxicity endpoints (MO24: mortality at 24 hpf, DP: developmental progression, SM: spontaneous movement, and NC: notochord distortion). At 120 hpf, locomotor activity was measured using Viewpoint Zebralab and assessed for 18 endpoints. Zebrafish acquisition and analysis program (ZAAP), a custom program designed to inventory, acquire, and manage zebrafish data, was used to collect developmental endpoints as either present or absent (i.e., binary responses were recorded). If mortality occurred for an embryo (at either 24 or 120 hpf), the non-mortality endpoints were not measured.

Row | SMILES | outcome | AC50
1 | CCCCCOC(=O)COc1cc(N2C(=O)C3=C(CCCC3)C2=O)c(F)cc1Cl | inactive | 
2 | CCNc1nc(N)nc(Cl)n1 | inactive | 
3 | CCOC(=O)c1ccc(O)cc1 | inactive | 
4 | COCCO | inactive | 
5 | CCOC(=O)C(C)Oc1ccc(Oc2nc3ccc(Cl)cc3o2)cc1 (stereo not given) | inactive | 
6 | CCN(Cc1c(F)cccc1Cl)c1c([N+](=O)[O-])cc(C(F)(F)F)cc1[N+](=O)[O-] | inactive | 
7 | CCCCC(CC)COC(=O)c1ccccc1C(=O)O (stereo not given) | inactive | 
8 | CCSC(=O)N(CC(C)C)CC(C)C | inactive | 
9 | CCCOC(=O)c1ccc(C(=O)OCCC)nc1 | inactive | 
10 | O=C(Nc1ccc([N+](=O)[O-])cc1Cl)c1cc(Cl)ccc1O | inactive | 
11 | CCCN(CCC)C(=O)SCC | inactive | 
12 | O=C(O)C1(C(=O)Nc2ccc(Cl)cc2Cl)CC1 |  | 41.9 µM (active)
13 | CSC(=O)c1cccc2nnsc12 | inactive | 
14 | c1ccc(Nc2ccccc2)cc1 |  | 36.1 µM (active)
15 | S=C([S-])NCCNC(=S)[S-].[Mn+2] | inactive | 
16 | CCCCOCCOCCOCc1cc2c(cc1CCC)OCO2 |  | 26.2 µM (active)
17 | CCCCC(CC)CN1C(=O)C2C3C=CC(C3)C2C1=O (stereo not given) | inactive | 
18 | CCCN(CCC)c1c([N+](=O)[O-])cc(C(F)(F)F)c(N)c1[N+](=O)[O-] | inactive | 
19 | N#CSCSc1nc2ccccc2s1 | inactive | 
20 | CC(C)CCCCCCc1ccc(O)cc1 | inactive | 

Row | SMILES | outcome | AC50
21 | CCCCOC(=O)C(C)Oc1ccc(Oc2ccc(C(F)(F)F)cn2)cc1 (stereo not given) | inactive | 
22 | CC(=O)[C@H]1CC[C@H]2[C@@H]3CCC4=CC(=O)CC[C@]4(C)[C@H]3CC[C@]12C | inactive | 
23 | S=C(S)NCCNC(=S)S.[Mn+2].[S-]C([S-])=NCCN=C([S-])[S-].[Zn+2] | inactive | 
24 | COc1c(Cl)ccc(Cl)c1C(=O)O | inactive | 
25 | N[C@@H](Cc1cc(I)c(Oc2ccc(O)c(I)c2)c(I)c1)C(=O)O | inactive | 
26 | Oc1ccc(C(c2ccc(O)cc2)C(Cl)(Cl)Cl)cc1 | inactive | 
27 | CCOC(=O)COc1cc(-n2ncc(C(F)(F)F)c(C)c2=O)c(F)cc1Cl | inactive | 
28 | CCC(C)OC(=O)N1CCCCC1CCO (stereo not given) | inactive | 
29 | CCCCOC(=O)[C@@H](C)Oc1ccc(Oc2ccc(C(F)(F)F)cn2)cc1 | inactive | 
30 | COC(=O)CSc1cc(N=c2sc(=O)n3n2CCCC3)c(F)cc1Cl | inactive | 
31 | CCN(CC)C(=O)c1cccc(C)c1 | inactive | 
32 | C=CCOC(Cn1ccnc1)c1ccc(Cl)cc1Cl (stereo not given) | inactive | 
33 | C[C@]12C[C@H](O)[C@H]3[C@@H](CCC4=CC(=O)CC[C@@]43C)[C@@H]1CC[C@@H]2C(=O)CO | inactive | 
34 | CN(C)C(=O)Nc1ccc(Cl)c(Cl)c1 | inactive | 
35 | CC(C)(c1ccc(O)cc1)c1ccc(O)cc1 |  | 43.3 µM (active) and 34.9 µM (active)
36 | Cc1nn(C)c(Oc2ccccc2)c1C=NOCc1ccc(C(=O)OC(C)(C)C)cc1 | inactive | 
37 | COC(=O)c1ccc(I)cc1S(=O)(=O)NC(=O)Nc1nc(C)nc(OC)n1 | inactive | 
38 | C#CCOC(=O)[C@@H](C)Oc1ccc(Oc2ncc(Cl)cc2F)cc1 | inactive | 
39 | CC1(C)C(C=C(Cl)Cl)C1C(=O)OCc1cccc(Oc2ccccc2)c1 (stereo not given) | inactive | 
40 | O=C(O)c1ccccc1 | inactive | 
